# A selection: hits, their analogues and other compounds. The true share with any hit is near 4.3%.
# HSF-1 act = increases HSF-1 driven luciferase reporter signal | AID 504408 | NIH3T3-HGL HSF-1 luciferase reporter, MG132, 8 h; 100% = twice DMSO control signal | activation, % at 9 µM | 1.7% of 300,000 active;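 active = mean replicate activation of at least 50% with a set share of replicates each reaching 50%; inconclusive = only one of those two conditions met; inactive = mean below 50% and too few replicates reaching it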;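 also: 0% = median of the neutral control wells and 100% = twice that signal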
# esBAF inh = blocks esBAF chromatin remodeling in mouse ES cells. Bmi1-luciferase knock-in reporter, 24 h; 100% = twice the neutral-well signal. reporter increase, % at 12.5 µM. 2% of 350,000 active; in the data active = activation above about 40%; inconclusive = no clear call, values can overlap the other calls;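 also: 0% = median of the plate's neutral control wells and 100% = double that signal; a rise in the Bmi1 reporter signal indicates esBAF inhibition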
# MITF TRPM1 HTS = activators of MITF-driven TRPM1 promoter activity in SK-MEL-5 cells; AID 588334; 0.75% of 300,000 active; SK-MEL-5 TRPM1-promoter luciferase, 24 h; % of positive control, neutral wells = 0; activation, % at 12.5 µM;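 active = mean activation of at least 80% with every replicate also reaching 80%; inconclusive = mean reaches 80% but some replicate falls short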;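 also: 0% = neutral control wells and 100% = parthenolide positive control wells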
# SMARCA2 act = SMARCA2 function activation, primary screen. 1% of 370,000 active. activation, % at 9.1 µM. AID 652017. MG213 cells, MMTV-luciferase reporter, dexamethasone, overnight; in the data active = activation above about 7.8%;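 also: 0% = vehicle wells and 100% = reference activator wells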
# HSF1 inh = HSF1 inhibition; NIH3T3-HGL HSE-luciferase, MG132-induced, luminescence 8 h; hits give low values; activity change, negative = inhibition, % at 7.5 µM (by protocol); 0.77% of 300,000 active; AID 2098;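 active = more than half of replicate wells show activity change below -50%, luminescence cut by over half; inconclusive = some wells, but at most half, below -50%; inactive = no replicate well below -50%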;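 also: luciferase reports HSF-1 transcriptional activity via heat shock element; 0% = median of DMSO wells and -100% = zero luminescence signal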
# Wnt act = activates Wnt/beta-catenin signaling in a reporter cell assay. activator, plate reader. activation, % at 9.35 µM. 1.2% of 300,000 active. AID 743398; in the data active = activation above about 30%, passing the limit was not always enough; inconclusive = no clear call, values can overlap the other calls;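 also: 0% = neutral control wells and 100% = positive control wells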
# SMARCA2 conf = confirmation of SMARCA2 (BRM) function activators; 30% of 3,500 active; shares compounds with SMARCA2 act; activation, % at 9.1 µM; MG213 cells, MMTV-luciferase with dexamethasone, luminescence, overnight; MG213 cells expressing E1A, Rb sequestered; DMSO wells 0%, reference activator 100%;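 active = activation above its plate's cutoff, the mean activation of tested wells plus 3 SD, cut at about 7.9% in these data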
# VP16 Luc act = activates GAL4-VP16 luciferase, flagging SMARCA2 activator hits; HEK293 GAL4-VP16 pG5luc reporter, luciferase luminescence; scaled: DMSO wells 0%, SAHA wells 100%; activation, % at 9.1 µM; 41% of 3,500 active; shares compounds with SMARCA2 act;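 active = activation above the solvent-only control well mean plus 3 SD, averaged across control plates, cut at about 5.2% in these data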
# Numbers without * were called inactive; u = inconclusive; x = not tested or not shown.
SMILES,HSF-1 act,esBAF inh,MITF TRPM1 HTS,SMARCA2 act,HSF1 inh,Wnt act,SMARCA2 conf,VP16 Luc act
CN1c2ccc(Br)cc2[C@H]2[C@H](CCN2C(=O)c2cccc(F)c2)[C@@H]1CO,x,-6,x,x,x,x,x,x
Cc1ccccc1N1CCN(C2CCCN(C(=O)c3cc[n+]([O-])cc3)C2)CC1 (stereo unspecified),-6,-3,8,2,-6,0,x,x
COC(=O)c1ccc(C(=O)OC)c(NC(=S)N2CCN(c3cccc(Cl)c3)CC2)c1,-17,-4,7,11*,1,2,-6,-1
Brc1ccc2nc(-c3ccco3)c(Cc3ccccc3)n2c1,x,9,x,10*,x,-1,7,1
O=C(C[C@H]1C=C[C@@H](NC(=O)CN2CCOCC2)[C@@H](CO)O1)NCCc1ccccc1,x,-2,x,x,x,x,x,x
COc1ccc(-c2nc3ccccc3s2)cc1NC(C)=O,31,39,68,9.7*,10,36*,7,14*
CCC(=O)Nc1cccc(NC(=S)NC(=O)c2cc3ccccc3o2)c1,44,x,61,12*,28,16,-2,15*
O=C(NC(=O)c1ccc(F)cc1)Nc1nc(-c2cccs2)cc(C(F)(F)F)n1,-4,-2,7,8.4*,-3,-2,-2,0
O=C1c2ccccc2C(=O)N1CCCCN(C(=O)c1cc([N+](=O)[O-])cc([N+](=O)[O-])c1)c1ccc(Cl)cc1,25,x,-10,-1,14,-4,x,x
CO[C@H]1CN(C)C(=O)c2cc(NC(=O)c3ccccc3F)ccc2OC[C@@H](C)N(CC2CCOCC2)C[C@H]1C,x,-8,x,x,x,x,x,x
CCCC#Cc1cnc2c(c1)C(=O)N([C@H](C)CO)C[C@H](C)[C@H](CN(C)C(=O)NCCC)O2,x,-4,x,x,x,x,x,x
CN(C)CCNC(=O)c1ccc(COc2ccc(Cl)cc2Cl)cc1,3,-6,x,8.0*,8,x,10*,1
C[C@@H]1CN([C@@H](C)CO)C(=O)Cc2cc(NC(=O)CCCCCC(=O)Nc3ccccc3N)ccc2O[C@@H]1CN(C)S(=O)(=O)c1cn(C)cn1,x,-1,x,x,x,x,x,x
CNc1ncnc2c1ncn2[C@@H]1O[C@H](CO)[C@@H](O)[C@H]1O,x,-8,6,8.4*,x,-1,0,1
COc1ccc(CCNC(=O)c2cccn2C)cc1,32,50*,74,8.3*,5,18,5,9.7*
Cc1ccccc1NC(=O)c1onc2c1CCCC2,43,27,75,8.2*,17,0,7,8.1*
COc1ccc(C(=O)N2CCN(C(=O)CC(C)C)CC2)cc1OC,10,-8,11,0,5,x,x,x
CC(=O)Nc1ccc(C(=O)OCC(=O)N2CCCC2=O)cc1,x,-2,1,8.9*,x,-1,0,1
COc1ccc(CN(C)C[C@@H]2Oc3c(NC(=O)C4CCCCC4)cccc3C(=O)N([C@@H](C)CO)C[C@@H]2C)cc1,x,1,x,x,x,x,x,x
COc1cc(C(=O)Nc2ccc3c(c2)OCO3)ccc1OCc1c(C)noc1C,-13,x,8,8.4*,-6,-1,6,0
OC1CCC(Nc2ccn3nc(-c4cccc(Cl)c4)cc3n2)CC1 (stereo unspecified),x,u,x,1,x,1,x,x
Oc1ccccc1/C=N/N1CCCCC1,-9,x,38,-1,-4,5,x,x
O=C(Cc1cccs1)N/N=C/c1ccco1,-2,x,19,1,-8,x,x,x
CCCOc1cccc(OCC(=O)Nc2nc3ccccc3[nH]2)c1,34,x,9,-2,1,-1,x,x
CN(C)Cc1cc(O)c(CN(C)C)cc1O,1,x,x,8.0*,-4,0,7,2
SMILES,HSF-1 act,esBAF inh,MITF TRPM1 HTS,SMARCA2 act,HSF1 inh,Wnt act,SMARCA2 conf,VP16 Luc act
CC(=O)c1ccc(NC(=O)CSc2nc(Nc3ccccc3)nc(N3CCOCC3)n2)cc1,3,-1,19,-1,-3,-1,x,x
O=C(Cn1cc(C(F)(F)F)ccc1=O)N1CCc2ccccc2C1,x,-2,-5,8.0*,x,0,4,1
COc1cccc(C2(c3cccc(OC)c3)CC2C(=O)Nc2cccc3ccccc23)c1 (stereo unspecified),18,1,-7,9.6*,1,-1,-7,1
COC(=O)c1cc(C(=O)OC)cc(-n2c(C)cc(C(=O)COC(=O)CNS(=O)(=O)c3ccc(C)cc3)c2C)c1,-1,x,-12,8.0*,3,-3,-1,-1
COc1ccc(C2=NN(C(=O)c3ccco3)C(c3cccs3)C2)cc1OC (stereo unspecified),x,16,x,12*,x,10,18*,5
Cc1cc(C(=O)NNC(=O)c2ccc(Cl)cc2)no1,-24,x,x,-1,-6,8,x,x
C[C@H]1CN([C@@H](C)CO)C(=O)c2cc(C3=CCCC3)cnc2O[C@H]1CN(C)S(=O)(=O)c1cn(C)cn1,x,-5,x,x,x,x,x,x
Cc1cccc2nc3ccccc3cc12,13,11,x,-3,1,-4,x,x
Nc1ccccc1C(=O)NCc1ccc(Cl)cc1,17,x,1,8.1*,7,x,-1,0
O=c1cc(-c2ccccc2)oc2cc(O)cc(O)c12,19,7,100*,8.5*,10,6,3,7.5*
COc1cccc(NC(=O)c2ncc(Cl)c(Cl)c2Cl)c1,-12,5,11,8.7*,7,22,6,2
CCOc1cc(/C=C2\CN(CC)C/C(=C\c3ccc(O)c(OCC)c3)C2=O)ccc1O,26,23,-92,10*,20,9,-7,-3
COc1ccc(OCCn2nnc(-c3ccc(Cl)cc3)n2)cc1,11,x,-10,4,-4,x,x,x
C[C@@H]1CN([C@@H](C)CO)C(=O)c2cc(NC(=O)CCC(F)(F)F)ccc2O[C@@H](C)CCCCO[C@H]1CN(C)C(=O)Cc1ccccc1,x,2,x,x,x,x,x,x
CCSc1ccc(C(=O)Nc2ccc(Br)cn2)cc1[N+](=O)[O-],-1,x,24,3,-5,8,x,x
O=C(Nc1nnc(C2CC2)s1)c1cccs1,-4,x,78,4,18,18,x,x
Cc1c(-c2ccccc2)nc2ccccc2c1C(=O)NCc1cccs1,16,x,-7,8.1*,10,4,-2,1
O=C(C[C@H]1CC[C@H]2[C@@H](COC[C@@H](O)CN2S(=O)(=O)c2cccc(Cl)c2)O1)Nc1ccc(-c2ccccc2)cc1,x,2,x,x,x,x,x,x

# Compound activity from PubChem.
